Laboratory results: PubChem BioAssay (EPA / NIEHS)
Records with an inconclusive call do not appear. Activity calls are given as the source filed them. How the source made its calls: active means hit-call score of the fitted dose curve at least 0.9, where 1 is the maximum; inconclusive means response in the unintended direction; inactive means score below 0.9.

Key:
[1] = TOX21_p53_BLA_p4_viability: Viability Assessment in the Tox21 HCT-116 p53 Agonism Beta-lactamase Assay, Phase 4 (AID 2283597);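 further: hits lower the luminescence signal meaning cytotoxicity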
How it was run: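 4000 HCT116 cells per well; 5 h attachment; compounds from DMSO, 217-fold dilution; 16 h at 37C. Then CCF4-AM, 2 h RT, followed by CellTiter-Glo, 30 min RT, luminescence. Decrease = cytotoxicity.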

[2] = target: Cellular tumor antigen p53 (Homo sapiens) (UniProt P04637); assay: TOX21_p53_BLA_p5_ratio: Tox21 HCT-116 p53 Agonism Beta-lactamase Assay, Ratio, Phase 5 (AID 2283599)
How it was run: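 HCT-116 cells carrying a p53-inducible beta-lactamase reporter were seeded at 4000 cells/well and dosed after 5 h with compound in DMSO (217-fold dilution). After 16 h at 37C, CCF4-AM substrate was added for 2 h, and the 460/530 nm emission ratio was scored as gain-of-signal versus DMSO.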

[3] = TOX21_p53_BLA_p5_viability: Viability Assessment in the Tox21 HCT-116 p53 Agonism Beta-lactamase Assay, Phase 5 (AID 2283600)
How it was run: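 Decreased CellTiter-Glo luminescence denotes lost viability. Exposure: 16 h at 37C, 5% CO2, with compounds from DMSO stocks diluted 217-fold in wells of 4000 cells.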

[4] = target: Cellular tumor antigen p53 (Homo sapiens) (UniProt P04637); assay: TOX21_p53_BLA_p3_ratio: Tox21 HCT-116 p53 Agonism Beta-lactamase Assay, Ratio, Phase 3 (AID 2283596)
How it was run: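 Cells were seeded at 4000/well, rested 5 h at 37C, then dosed with DMSO compound solutions (217-fold dilution) for 16 h. CCF4-AM substrate was loaded for 2 h at room temperature, and the 460/530 nm emission ratio was fitted for gain of signal versus DMSO.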

[5] = target: Cellular tumor antigen p53 (Homo sapiens) (UniProt P04637); assay: TOX21_p53_BLA_p4_ratio: Tox21 HCT-116 p53 Agonism Beta-lactamase Assay, Ratio, Phase 4 (AID 2283601)
How it was run: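 HCT116 cells carrying an inducible beta-lactamase reporter were plated at 4000 cells/well, rested 5 h, then exposed to compounds in DMSO (217-fold dilution) for 16 h at 37C. CCF4-AM substrate was loaded 2 h at room temperature; 460/530 nm emission ratio scored gain-of-signal versus DMSO.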

[6] = Tanguay_ZF_120hpf_MORT_legacy: (Legacy) Oregon State University Tanguay Lab 120 Hour Post-fertilization zebrafish Assay for Mortality (AID 2283633)
How it was run: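 Dechorionated Tropical 5D wild-type zebrafish embryos, one per well from 6 hpf, static exposure in 0.64% DMSO at 28C until 120 hpf. Mortality scored as binary by brightfield microscopy at 24 and 120 hpf.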

[7] = Tanguay_ZF_120hpf_AXIS_legacy: (Legacy) Oregon State University Tanguay Lab 120 Hour Post-fertilization zebrafish Assay for Body Axis Malformation (AID 2283635);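 further: potency for an increased fraction of larvae scored with body axis malformation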
How it was run: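 Dechorionated wild-type Tropical 5D zebrafish embryos, one per well, statically exposed from 6 hpf to 120 hpf at 28C in 0.64% DMSO final. Body axis malformation scored present/absent by brightfield microscopy at 120 hpf; dead embryos excluded.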

[8] = Tanguay_ZF_120hpf_EYE_legacy: (Legacy) Oregon State University Tanguay Lab 120 Hour Post-fertilization zebrafish Assay for Eye Malformation (AID 2283636);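 further: binary presence or absence of eye malformation scored by brightfield in 120 hpf larvae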
How it was run: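 Static waterborne exposure of dechorionated zebrafish embryos (strain Tropical 5D), 6 to 120 hpf, sealed plates at 28C, 0.64% DMSO vehicle. Eye malformation is scored as a binary endpoint, with gain of signal analysed relative to DMSO.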

[9] = Tanguay_ZF_120hpf_SNOU_legacy: (Legacy) Oregon State University Tanguay Lab 120 Hour Post-fertilization zebrafish Assay for Snout Malformation (AID 2283637)
How it was run: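 Dechorionated zebrafish, individually housed from 6 hpf in covered, sealed wells at 28C with 0.64% DMSO vehicle, were examined at 120 hpf for snout malformation. Responses were binary and analysed positive-direction relative to DMSO.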

[10] = Tanguay_ZF_120hpf_JAW_legacy: (Legacy) Oregon State University Tanguay Lab 120 Hour Post-fertilization zebrafish Assay for Jaw Malformation (AID 2283638);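 further: active means more embryos with jaw malformation than DMSO controls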
How it was run: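 Dechorionated Tropical 5D wild-type zebrafish embryos, one per well, exposed statically from 6 hpf to 120 hpf at 28C in 0.64% DMSO. Jaw malformation was scored by brightfield microscopy as present or absent. It was not scored in dead embryos.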

[11] = Tanguay_ZF_120hpf_OTIC_legacy: (Legacy) Oregon State University Tanguay Lab 120 Hour Post-fertilization zebrafish Assay for Otic Vesicle Malformation (AID 2283639)
How it was run: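 Wild-type zebrafish larvae, whole-embryo exposure from early stage to 120 hpf at 28C. Binary brightfield scoring of otic vesicle morphology, fitted in the positive direction against the DMSO baseline.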

[12] = Tanguay_ZF_120hpf_PE_legacy: (Legacy) Oregon State University Tanguay Lab 120 Hour Post-fertilization zebrafish Assay for Pericardial Edema (AID 2283640);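 further: potency for increased incidence of pericardial edema versus DMSO baseline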
How it was run: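 Tropical 5D wild-type zebrafish embryos were statically exposed until 120 hpf at 28C, with 0.64% DMSO final. Pericardial edema was scored by brightfield as present or absent; endpoints were not scored in dead embryos.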

[13] = Tanguay_ZF_120hpf_SOMI_legacy: (Legacy) Oregon State University Tanguay Lab 120 Hour Post-fertilization zebrafish Assay for Somite Malformation (AID 2283647)
How it was run: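 Dechorionated Tropical 5D wild-type zebrafish embryos, one per well from 6 hpf, statically exposed at 28C to 120 hpf in 0.64% DMSO; somite malformation scored present/absent by brightfield; trimethyltin 5 uM positive control; dead embryos not scored.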

[14] = Tanguay_ZF_120hpf_PFIN_legacy: (Legacy) Oregon State University Tanguay Lab 120 Hour Post-fertilization zebrafish Assay for Pectoral Fin Malformation (AID 2283648);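 further: each larva judged yes or no for fin defect by brightfield with dead larvae skipped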
How it was run: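 Scoring of pectoral fin malformation was binary, made at 120 hpf on larvae exposed statically from 6 hpf after enzymatic chorion removal. Activity was fitted upward relative to DMSO controls at 0.64% (vol/vol).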

[15] = Tanguay_ZF_120hpf_CFIN_legacy: (Legacy) Oregon State University Tanguay Lab 120 Hour Post-fertilization zebrafish Assay for Caudal Fin Malformation (AID 2283649)
How it was run: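 Dechorionated Tropical 5D wild-type embryos, one per well from 6 hpf, static exposure to 120 hpf at 28C in 0.64% DMSO. Caudal fin malformation scored by brightfield as present/absent; not scored in dead embryos.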

[16] = Tanguay_ZF_120hpf_PIG_legacy: (Legacy) Oregon State University Tanguay Lab 120 Hour Post-fertilization zebrafish Assay for Pigmentation Malformation (AID 2283650)
How it was run: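 Endpoint is incidence of abnormal pigmentation at 120 hpf in dechorionated 5D zebrafish exposed singly from 6 hpf at 28C, DMSO vehicle at 0.64%. Embryos dying by 24 or 120 hpf are excluded from scoring.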

[17] = Tanguay_ZF_120hpf_CIRC_legacy: (Legacy) Oregon State University Tanguay Lab 120 Hour Post-fertilization zebrafish Assay for Circulatory Malformation (AID 2283651)
How it was run: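 Binary circulatory-malformation call at 120 hpf via brightfield imaging, relative to DMSO controls. Embryos (5D strain, chorion removed) received static, light-shielded exposure at 28C.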

Measured: AC50

Cellular tumor antigen p53 (Homo sapiens), sequence (P04637 whole entry, looked up): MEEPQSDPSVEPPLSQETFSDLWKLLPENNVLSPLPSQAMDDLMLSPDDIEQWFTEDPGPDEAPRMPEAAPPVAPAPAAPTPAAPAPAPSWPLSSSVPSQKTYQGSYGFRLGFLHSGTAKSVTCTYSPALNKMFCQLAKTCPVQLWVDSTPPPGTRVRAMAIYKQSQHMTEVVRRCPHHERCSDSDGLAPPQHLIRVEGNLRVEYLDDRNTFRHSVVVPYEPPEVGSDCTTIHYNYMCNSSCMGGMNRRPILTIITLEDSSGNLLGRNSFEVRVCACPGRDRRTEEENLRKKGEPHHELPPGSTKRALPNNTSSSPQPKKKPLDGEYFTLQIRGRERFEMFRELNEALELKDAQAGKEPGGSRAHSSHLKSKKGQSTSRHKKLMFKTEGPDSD

O=C(OC1CCCCC1)c1ccccc1C(=O)OC1CCCCC1
inactive: [1] | [2] | [3]

O=P(O)(O)CN(CP(=O)(O)O)CP(=O)(O)O
inactive: [4] | [5]

CCC(=O)C(CC(C)N(C)C)(c1ccccc1)c1ccccc1 (stereo not given)
active: [7] 31.3 µM | [9] 29.1 µM | [10] 34.4 µM | [12] 7.24 µM
not listed: [1] | [3]
inactive: all other assays above
